# From PubChem BioAssay
# The source made the active and inactive calls.
# Tests used:
# [1] = small molecules captured by biotinylated probe aFSTL3 – biochemical, small-molecule microarray, fluorescence 635/667, stem cell growth factor project, primary screen (AID 1064); conditions: higher = more signal;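 note: measures binding of the biotinylated anti-FSTL3 antibody to printed compounds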
# [2] = binders from COS7 lysate, DM2A8 probe, primary screen, torsin A project, cell lysate, small-molecule microarray, fluorescence 635/667 (AID 1065); conditions: higher = more signal, COS7 lysate expressing mutant human TOR1A
# [3] = small molecules captured by biotinylated probe aFGF2 – biochemical, small-molecule microarray, fluorescence 635/667, stem cell growth factor project, primary screen (AID 1067); conditions: higher = more signal;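 note: measures binding of biotinylated aFGF2 protein to printed compounds on slides; z-score merges feature fluorescence and signal-to-noise across triplicate slides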
# [4] = small molecules captured by biotinylated probe aFGF10 – biochemical, small-molecule microarray, fluorescence 635/667, stem cell growth factor project, primary screen (AID 1071); conditions: higher = more signal;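 note: score merges 667 nm spot intensity and signal to noise from triplicate slides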
# [5] = biological target: Neurogenic locus notch homolog protein 2 (Homo sapiens) (UniProt Q04721); assay: small molecules binding Notch2 protein – biochemical, small-molecule microarray, 635 nm fluorescence, stem cell growth factors, primary screen (AID 1073); conditions: higher = more signal
# [6] = biological target: Pro-neuregulin-1, membrane-bound isoform (Homo sapiens) (UniProt Q02297); assay: small molecules binding neuregulin-1 protein – biochemical, small-molecule microarray, fluorescence 635/667, psychiatric disease protein project, primary screen (AID 1075); conditions: NRG1 binding, 635 nm fluorescence, higher = more signal;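 note: score combines 667 nm spot fluorescence with signal to noise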
# Chain of Pro-neuregulin-1, membrane-bound isoform (Homo sapiens) (Q02297 whole entry, looked up, the tested form may be a part, canonical isoform): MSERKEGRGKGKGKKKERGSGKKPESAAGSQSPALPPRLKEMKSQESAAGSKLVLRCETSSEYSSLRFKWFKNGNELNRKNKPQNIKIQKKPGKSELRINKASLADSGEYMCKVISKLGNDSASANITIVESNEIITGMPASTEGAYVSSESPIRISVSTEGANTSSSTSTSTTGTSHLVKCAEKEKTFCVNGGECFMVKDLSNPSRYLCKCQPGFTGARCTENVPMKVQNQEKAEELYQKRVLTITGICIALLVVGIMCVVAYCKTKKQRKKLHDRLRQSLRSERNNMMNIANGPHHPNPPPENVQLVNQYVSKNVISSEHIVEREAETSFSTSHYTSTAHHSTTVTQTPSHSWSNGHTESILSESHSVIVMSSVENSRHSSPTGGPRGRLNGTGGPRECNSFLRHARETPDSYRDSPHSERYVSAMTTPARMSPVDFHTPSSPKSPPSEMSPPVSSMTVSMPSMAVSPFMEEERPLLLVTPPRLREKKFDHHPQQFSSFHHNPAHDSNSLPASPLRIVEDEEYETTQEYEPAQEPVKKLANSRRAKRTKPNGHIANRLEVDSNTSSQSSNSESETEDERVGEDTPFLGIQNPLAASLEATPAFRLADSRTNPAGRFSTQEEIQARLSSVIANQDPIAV
# [7] = test system: Neuregulin-1 EGF-like domain; assay: small molecules binding NRG1 EGF domain – biochemical, small-molecule microarray, 635 nm fluorescence, primary screen (AID 1081); conditions: higher = more signal;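 note: binding of the protein to compounds printed on small-molecule microarray slides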
# [8] = FRG1 expression reporter modulators in myotubes – cell-based, C2C12 myotubes, firefly/Renilla luciferase, luminescence, FRG1 inhibition for FSHD, primary screen (AID 1084); conditions: FRG1 promoter luciferase, higher = more signal, called active from +8 up or from −8 down
# [9] = small molecules captured by biotinylated probe aFST – biochemical, small-molecule microarray, fluorescence 635/667, stem cell growth factor project, primary screen (AID 1086); conditions: higher = more signal;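 note: score merges 667 nm fluorescence with signal-to-noise of each printed compound spot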
# [10] = binders of probe aHhip on microarray, primary screen, stem cell growth factor project, biochemical, small-molecule microarray, fluorescence 635/667 (AID 1087); conditions: higher = more signal;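 note: score merges spot fluorescence at 667nm with spot signal to noise ratio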
# [11] = test system: PRMT1 (protein arginine N-methyltransferase 1); assay: small molecules binding arginine methyltransferase PRMT1 – biochemical, small-molecule microarray, 635 nm fluorescence, primary screen (AID 1088); conditions: higher = more signal;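 note: binding of Prmt1 protein to compounds spotted on small-molecule microarray slides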
# [12] = growth effects on S. cerevisiae YJM789 – YJM789 clinical isolate, OD600, 24 h, basal, primary screen (AID 1089); conditions: higher = more signal, called active from +8 up or from −8 down;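 note: growth of clinical yeast isolate S. cerevisiae YJM 789 seeded 1000 cells per well; test concentration not given here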
# [13] = S. pombe growth modifiers, basal conditions – strain 972, OD600, 24 h, no modulator, primary screen (AID 1090);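 note: basal condition with compound alone and no growth modifier present; test concentration not given here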; conditions: S. pombe 972 growth, higher = more signal, called active from +8 up or from −8 down
# [14] = budding yeast growth modifiers under rapamycin – strain BY4716, OD600, 96 h, primary screen (AID 1091); note: test concentration not given here; conditions: S. cerevisiae BY4716 + rapamycin, higher = more signal, called active from +8 up or from −8 down
# [15] = biological target: Torsin-1A-interacting protein 2 (Homo sapiens) (UniProt Q8NFQ8); assay: small molecules binding lysate-expressed LULL1 – cell lysate, human LULL1 lysate, 635/667 nm fluorescence, primary screen (AID 1092); conditions: small-molecule microarray, hLULL1 lysate binding, 635 nm fluorescence; higher = more signal;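 note: probe is lysate of COS7 cells overexpressing human LULL1; score merges per-feature 667 nm fluorescence with signal-to-noise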
# Chain of Torsin-1A-interacting protein 2 (Homo sapiens) (Q8NFQ8 whole entry, looked up): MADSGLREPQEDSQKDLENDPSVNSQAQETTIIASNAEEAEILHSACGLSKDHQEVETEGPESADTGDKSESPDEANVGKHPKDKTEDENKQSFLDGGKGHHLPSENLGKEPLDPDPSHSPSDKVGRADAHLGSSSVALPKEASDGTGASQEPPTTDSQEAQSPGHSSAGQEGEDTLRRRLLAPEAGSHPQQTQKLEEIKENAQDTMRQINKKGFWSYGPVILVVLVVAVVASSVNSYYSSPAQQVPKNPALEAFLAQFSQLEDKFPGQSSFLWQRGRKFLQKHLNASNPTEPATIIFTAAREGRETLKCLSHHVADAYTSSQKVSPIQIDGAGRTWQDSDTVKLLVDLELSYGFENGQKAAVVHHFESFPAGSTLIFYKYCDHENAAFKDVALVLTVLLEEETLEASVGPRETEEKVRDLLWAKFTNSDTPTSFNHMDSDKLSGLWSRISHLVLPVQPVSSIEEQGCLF
# [16] = optical density change of DRC41 E. coli – strain DRC41, OD650, 24 h, E. coli filamentation project, primary screen (AID 1093);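 note: MC1000 strain lacking acrAB efflux and sulA so SOS filamentation is blocked; test concentration not given here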; conditions: E. coli DRC41 growth, higher = more signal, called active from +8 up or from −8 down
# [17] = probe aLefty2 binding to arrayed compounds – biochemical, biotinylated probe, 635/667 nm fluorescence, primary screen (AID 1094); conditions: small-molecule microarray, higher = more signal;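 note: score merges spot fluorescence near 667 nm with spot signal-to-noise ratio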
# [18] = test system: Noggin (protein binding on small-molecule microarray); assay: small molecules binding Noggin protein – biochemical, 635/667 nm fluorescence, primary screen (AID 1095); conditions: 635 nm fluorescence, higher = more signal;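 note: score merges 667 nm feature fluorescence with signal to noise over triplicate slides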
# [19] = biological target: Neurogenic locus notch homolog protein 3 (Homo sapiens) (UniProt Q9UM47); assay: small molecules binding NOTCH3 protein – biochemical, 635/667 nm fluorescence, primary screen (AID 1096); conditions: small-molecule microarray, 635 nm fluorescence, higher = more signal
# Chain of Neurogenic locus notch homolog protein 3 (Homo sapiens) (Q9UM47 whole entry, looked up): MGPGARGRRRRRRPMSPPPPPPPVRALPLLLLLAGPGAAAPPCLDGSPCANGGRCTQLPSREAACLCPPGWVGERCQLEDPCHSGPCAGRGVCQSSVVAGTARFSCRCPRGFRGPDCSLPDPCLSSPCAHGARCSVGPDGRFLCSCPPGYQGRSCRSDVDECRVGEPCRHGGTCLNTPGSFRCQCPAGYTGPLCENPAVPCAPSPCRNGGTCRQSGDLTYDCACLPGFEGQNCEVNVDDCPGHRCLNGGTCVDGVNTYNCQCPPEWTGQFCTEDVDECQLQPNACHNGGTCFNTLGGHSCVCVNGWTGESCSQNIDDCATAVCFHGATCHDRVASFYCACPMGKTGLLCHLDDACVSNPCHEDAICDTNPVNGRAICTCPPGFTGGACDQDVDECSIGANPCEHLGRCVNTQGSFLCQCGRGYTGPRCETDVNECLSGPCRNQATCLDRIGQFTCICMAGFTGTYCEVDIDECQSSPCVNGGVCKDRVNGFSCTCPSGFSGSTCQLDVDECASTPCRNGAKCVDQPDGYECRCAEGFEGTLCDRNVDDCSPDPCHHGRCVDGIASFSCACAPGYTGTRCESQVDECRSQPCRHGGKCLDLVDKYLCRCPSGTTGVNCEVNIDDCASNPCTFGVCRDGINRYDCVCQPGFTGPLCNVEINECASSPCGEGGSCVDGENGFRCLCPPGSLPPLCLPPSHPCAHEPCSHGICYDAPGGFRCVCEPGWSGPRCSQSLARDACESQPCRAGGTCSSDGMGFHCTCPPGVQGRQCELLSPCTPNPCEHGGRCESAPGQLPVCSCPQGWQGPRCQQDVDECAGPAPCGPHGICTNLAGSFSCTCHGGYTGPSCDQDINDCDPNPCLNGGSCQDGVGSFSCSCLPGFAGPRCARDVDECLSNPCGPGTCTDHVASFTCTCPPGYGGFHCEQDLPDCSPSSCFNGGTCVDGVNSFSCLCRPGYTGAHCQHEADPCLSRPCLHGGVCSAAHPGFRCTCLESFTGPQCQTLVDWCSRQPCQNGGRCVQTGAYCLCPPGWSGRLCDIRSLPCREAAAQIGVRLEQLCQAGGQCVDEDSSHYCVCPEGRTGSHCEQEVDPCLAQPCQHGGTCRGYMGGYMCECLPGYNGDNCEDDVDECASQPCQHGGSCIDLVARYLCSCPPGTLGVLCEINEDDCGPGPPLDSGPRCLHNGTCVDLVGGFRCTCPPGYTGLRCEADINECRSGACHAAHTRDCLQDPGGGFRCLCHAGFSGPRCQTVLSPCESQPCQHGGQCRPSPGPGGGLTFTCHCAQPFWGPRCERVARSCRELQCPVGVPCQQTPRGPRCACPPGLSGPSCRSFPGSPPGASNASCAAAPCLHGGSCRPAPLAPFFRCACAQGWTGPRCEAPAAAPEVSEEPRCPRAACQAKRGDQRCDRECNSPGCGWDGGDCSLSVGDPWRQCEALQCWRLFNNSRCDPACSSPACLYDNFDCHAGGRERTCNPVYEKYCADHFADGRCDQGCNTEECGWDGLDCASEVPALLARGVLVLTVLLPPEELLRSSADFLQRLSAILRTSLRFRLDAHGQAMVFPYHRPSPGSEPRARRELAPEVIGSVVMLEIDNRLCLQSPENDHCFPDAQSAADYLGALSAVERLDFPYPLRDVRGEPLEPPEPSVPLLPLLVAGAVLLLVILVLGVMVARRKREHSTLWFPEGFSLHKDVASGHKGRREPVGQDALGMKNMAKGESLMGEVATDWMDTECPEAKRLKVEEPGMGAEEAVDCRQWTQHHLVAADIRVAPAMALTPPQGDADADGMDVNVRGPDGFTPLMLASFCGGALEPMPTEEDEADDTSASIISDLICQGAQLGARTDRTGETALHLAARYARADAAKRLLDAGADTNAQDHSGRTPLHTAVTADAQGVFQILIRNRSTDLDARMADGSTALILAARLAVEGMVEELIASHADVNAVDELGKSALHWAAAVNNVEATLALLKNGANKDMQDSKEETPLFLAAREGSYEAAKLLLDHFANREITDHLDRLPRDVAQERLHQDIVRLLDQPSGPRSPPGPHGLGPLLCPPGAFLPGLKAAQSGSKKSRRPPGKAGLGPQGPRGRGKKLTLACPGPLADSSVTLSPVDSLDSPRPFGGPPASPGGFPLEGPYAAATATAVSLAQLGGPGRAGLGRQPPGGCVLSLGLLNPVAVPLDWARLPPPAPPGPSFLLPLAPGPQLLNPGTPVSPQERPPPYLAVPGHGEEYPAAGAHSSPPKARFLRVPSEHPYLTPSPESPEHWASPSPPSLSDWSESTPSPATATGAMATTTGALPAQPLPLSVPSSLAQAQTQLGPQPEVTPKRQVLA
# [20] = probe aEGFR binding to arrayed compounds – biochemical, biotinylated probe, 635/667 nm fluorescence, primary screen (AID 1097); conditions: small-molecule microarray, higher = more signal;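 note: probe is a biotinylated anti-EGFR antibody binding compounds printed on slides; score combines fluorescence near 667 nm and signal to noise of each spot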
Structure (SMILES),composite z-score [1],composite z-score [2],composite z-score [3],composite z-score [4],composite z-score [5],composite z-score [6],composite z-score [7],z-score [8],composite z-score [9],composite z-score [10],composite z-score [11],z-score [12],z-score [13],z-score [14],composite z-score [15],z-score [16],composite z-score [17],composite z-score [18],composite z-score [19],composite z-score [20]
O=C1O[C@H](c2ccccc2)[C@H](c2ccccc2)N2[C@H]1[C@@H](C(=O)O)[C@]1(C(=O)Nc3ccc(C#CCCO)cc31)[C@H]2c1ccc(O)cc1,1.32,0.502,0.0248,-0.0925,-0.665,0.957,0.708,0.482 (inactive),0.481,0.437,-0.685,0.396 (inactive),-0.228 (inactive),0.385 (inactive),0.782,1.57 (inactive),0.541,-0.228,-0.557,0.186
COc1ccc(C(O)C2C=CC3C(=O)NC(=O)C3N2Nc2ccccn2)cc1 (stereo not given),-0.0118,-0.765,0.0143,0.585,0.891,0.843,0.844,1 (inactive),0.357,-0.159,0.425,0.181 (inactive),0.312 (inactive),0.359 (inactive),0.665,-0.434 (inactive),0.251,0.195,0.49,0.164
COC(=O)[C@@]1(Cc2ccccc2)[C@H]2c3cc(C(=O)N4CCCC4)n(CC4CC4)c3C[C@H]2CN1C(=O)c1ccccc1,0.963,0.365,0.424,0.703,1.6,1.64,1.14,0.692 (inactive),2.15,0.337,1.21,0.0645 (inactive),0.513 (inactive),0.667 (inactive),3.32,-0.887 (inactive),0.508,0.294,1.05,0.776
COC(=O)C(CC#Cc1ccc2c(c1)[C@]1(C(=O)N2)[C@H](c2ccc(O)cc2)N2[C@H](c3ccccc3)[C@H](c3ccccc3)OC(=O)[C@H]2[C@@H]1C(=O)Nc1nc2ccccc2s1)C(=O)OC,-0.386,0.372,0.0402,1.08,1.23,1.44,1.24,-0.532 (inactive),0.313,-0.0672,1.54,-1.28 (inactive),-0.496 (inactive),-1.33 (inactive),3.22,0.91 (inactive),0.0669,0.508,1.13,0.0414
C[C@@H]1ON(c2cccc(C(=O)OC(C)(C)C)c2)[C@H](c2ccc(Br)cc2)[C@H]1C(=O)N1C(=O)OC[C@H]1Cc1ccccc1,-0.532,0.351,-0.031,0.511,1.37,0.457,0.958,-0.295 (inactive),0.625,0.245,1.54,0.912 (inactive),1.38 (inactive),0.528 (inactive),1.5,-0.448 (inactive),-0.0408,0.57,1.12,-0.0039
